BAZ2B block – BAZ2B (human) inhibition; Q9UIF8; AlphaScreen BAZ2B-H3K14Ac peptide displacement; Potency, µM (titrated, usually from 114 µM), inactives show top-dose activity change, negative = inhibition, actives largely listed as inhibitors; 360,000 compounds, 4.4% hits; AID 504333; further: on the % scale 0 is the no-effect control and ±100 the full control effect; nearly all actives have a fitted effect of over 60% in size
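BAZ2B (50 nM) with biotin-H3(5-23)K14Ac peptide (50 nM) in PBS pH 7.4, 0.01% Tween-20, preformed 30 min, then compound 30 min at room temperature; top concentration 110uM. AlphaScreen streptavidin donor/nickel chelate acceptor beads (10 ug/mL final), 20 min dark, signal read.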
HP1b binding inh – HP1-beta chromodomain-methylated histone interaction inhibition; AlphaScreen HP1-beta / biotin-H3K9me3 peptide binding; P83916; 390,000 compounds, 0.56% hits; Potency, µM (top dose mostly 114 µM), inactives show at the top dose activity change, negative = inhibition, actives largely listed as inhibitors; AID 540317; further: nearly all actives have a fitted effect of over 70% in size
Target sequence (P83916 whole entry, looked up): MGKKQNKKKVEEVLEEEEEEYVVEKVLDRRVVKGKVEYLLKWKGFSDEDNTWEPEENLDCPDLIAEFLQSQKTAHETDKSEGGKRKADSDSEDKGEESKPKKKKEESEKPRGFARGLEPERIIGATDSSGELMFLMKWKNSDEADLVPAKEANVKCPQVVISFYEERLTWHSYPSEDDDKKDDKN
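AlphaScreen: HP1-beta (50 nM) preformed 30 min with biotin-H3(1-18)K9me3 peptide (50 nM) in PBS pH 7.4, 0.01% Tween-20. Compound added for 30 min at RT, then streptavidin donor/nickel chelate acceptor beads (10 ug/mL) for 30 min.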
JMJD2A Tudor – JMJD2A Tudor domain (human) inhibition. O75164. AlphaScreen JMJD2A-Tudor / H3K4me3 peptide binding. Potency, µM (doses to about 114 µM), for the others: at the top dose activity change, negative = inhibition, hits mostly inhibitors. 390,000 compounds, 4.4% hits. AID 504339; further: on the % scale 0 is the no-effect control and ±100 the full control effect; nearly all actives have a fitted effect of over 50% in size
Sfp inh – inhibitors of Bacillus subtilis Sfp phosphopantetheinyl transferase; Q9F4F7; Biochemical Sfp PPTase activity, qHTS; Potency, µM, without a hit: largest response in the series, negative = inhibition, actives largely listed as inhibitors; 310,000 compounds, 3.5% hits;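 further: the enzyme is Sfp with the accession as filed and its product quenches rhodamine fluorescence; 0% = enzyme reaction without inhibitor and -100% = no enzyme wells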
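Reaction rates are the 30-min fluorescence difference (ex 525, em 598 nm) in wells containing 15 nM Sfp, 5 uM rhodamine-CoA and 12.5 uM BHQ-2-YbbR at pH 7.6 with 10 mM MgCl2.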
G9a inh – inhibitors of human histone lysine methyltransferase G9a; Q96KQ7; G9a H3K9 monomethylation, AlphaScreen, 2 h; Potency, µM (titrated, usually from 102 µM), inactives show at the highest dose activity, negative = inhibition, actives largely listed as inhibitors; 350,000 compounds, 8.8% hits; further: on the % scale 0 is the no-effect control and ±100 the full control effect; nearly all actives have a fitted effect of over 75% in size
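Readings reflect AlphaScreen signal from monomethyl-H3K9 antibody detection. HMT at 20 nM; substrate b-H3K9 500 nM; cofactor SAM 20 uM; 2 h RT reaction; compounds tested as titrations in qHTS with 15 min preincubation.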
PLK1 PBD block – inhibitors of human PLK1 polo-box domain binding | Plk1 PBD binding of FITC phosphopeptide, fluorescence polarization | Potency, µM, for the others: max response, negative = inhibition, usual class: inhibitors | 360,000 compounds, 2.8% hits; further: series mostly up to about 57 µM; on the % scale 0 is the no-effect control and ±100 the full control effect; nearly all actives have a fitted effect of over 65% in size
Target sequence (P53350 whole entry, looked up, the tested form may be a part): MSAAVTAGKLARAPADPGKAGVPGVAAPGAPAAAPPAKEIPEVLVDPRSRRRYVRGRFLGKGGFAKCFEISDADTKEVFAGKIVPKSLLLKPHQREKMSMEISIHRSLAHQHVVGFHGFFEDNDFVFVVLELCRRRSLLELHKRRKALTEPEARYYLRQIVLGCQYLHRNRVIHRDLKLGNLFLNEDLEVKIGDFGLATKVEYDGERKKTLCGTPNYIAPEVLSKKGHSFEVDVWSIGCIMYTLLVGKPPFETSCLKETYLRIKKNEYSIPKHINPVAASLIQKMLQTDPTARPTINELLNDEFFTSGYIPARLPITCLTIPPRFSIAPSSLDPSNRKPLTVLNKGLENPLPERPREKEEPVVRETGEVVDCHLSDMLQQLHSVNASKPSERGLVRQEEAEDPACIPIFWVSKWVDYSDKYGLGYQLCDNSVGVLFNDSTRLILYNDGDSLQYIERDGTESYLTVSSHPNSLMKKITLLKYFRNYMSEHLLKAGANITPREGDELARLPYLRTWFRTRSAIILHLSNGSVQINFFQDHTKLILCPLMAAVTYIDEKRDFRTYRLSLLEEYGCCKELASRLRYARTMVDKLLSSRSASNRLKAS
* marks the source's active call; other numbers are inactive results; u = inconclusive; x = no result given; [ ] = remark or other dose. The list is not random: actives were taken first. Their share in the collection is about 12%. The call rests on the fitted dose curve; in most records, active means well fitted curve in the direction sought with a large enough effect; inconclusive means small, poorly fitted or top-dose-only effect, or another doubt; inactive means no such curve, though single readings can be large; an effect the other way counts as inactive or inconclusive. Potency means the concentration at half of the fitted maximal effect.

SMILES	BAZ2B block	HP1b binding inh	JMJD2A Tudor	Sfp inh	G9a inh	PLK1 PBD block
Cn1ccnc1SCC(=O)Nc1cc(C(F)(F)F)ccc1N1CCOCC1	-8.9%	-4.9%	-25.4%	18.6%	-4.2%[59 µM]	-6.8%
C#CCOCCOCCOCCNc1nc(N2CCN(C(=O)C([C@@H](C)CC)n3cc(C(N)CO)nn3)CC2)nc(N2CCN(C(=O)[C@H](CCC(=O)O)n3cc(C(N)Cc4ccc(O)cc4)nn3)CC2)n1 (some centres undefined)	39.8µM*	x	x	-7.7%	-30.1%[12.7 µM]	x
Cc1ccc([C@@H]2CC=C(C(=O)O)[C@H](c3ccc(C(C)(C)C)cc3)N2S(=O)(=O)c2ccc(C)cc2)cc1	x	30.5%	u	x	x	26.7µM*
COc1ccc(N2CCN(C(=O)COC(=O)CNC(=O)c3ccccc3)CC2)cc1	-13.8%	5.7%	-8.3%	14.4%	19.7%	-4.1%
N#C/C(=C/c1ccc(O)c(O)c1)c1nc2ccccc2[nH]1	7.94µM*	u	28.2µM*	-28.5%	11.2µM*	20.1%
Cc1ccc(-c2csc(Nc3ccc(C(=O)O)cc3)[n+]2Cc2ccccc2)cc1	-37.8%	-26.1%	39.8µM*	12.7%	15.1%	u
O=C(CSC1CC(=O)N(CCc2ccccc2)C1=O)Nc1ccc(Br)cc1 (centres undefined)	5.0%	42.5%	-0.6%	16.0%	x	-15.7%
COc1cccc(OC)c1OCCCCCc1c(C)n[nH]c1C	-7.9%	32.7%	-4.1%	7.0%	50.1µM*	-0.1%
CNc1oc(C)nc1S(=O)(=O)c1ccc(C)cc1	-1.5%	u	u	44.7µM*	1.9%[0.0925 µM]	-28.0%
C=CCn1c(SCC(=O)Nc2cc(C)on2)nnc1C1COc2ccccc2O1 (centres undefined)	-14.0%	45.1%	-2.1%	-16.3%	28.1%	0.6%
CN(Cc1ccccc1)C(=S)NC(=O)C1CCCCC1	-0.1%	45.8%	-9.7%	0.1%	-44.7%	-2.0%
COc1ccc(-c2csc(NC(=O)CSc3n[nH]c(N)n3)n2)cc1	-8.0%	79.4µM*	10µM*	-19.9%	8.91µM*	26.7µM*
CCCN(C)C1CN(Cc2cn(Cc3cccc(Cl)c3)nn2)S(=O)(=O)C1 (centres undefined)	x	x	x	x	x	-16.1%
COc1ccc(Cl)cc1NC(=O)c1nn(-c2ccc(C)cc2)c(=O)n(C)c1=O	-1.0%	22.4%[57 µM]	-6.7%	x	1.7%[59 µM]	x
CCCC(=O)N1c2ccccc2C(=C2SC(C(=O)OC)=C(C(=O)OC)S2)C(=S)C1(C)C	5.62µM*	14.1µM*	-29.8%[11.4 µM]	-4.3%	1.78µM*	u
COc1ccc(-n2nc(C(=O)Nc3cc(C)ccn3)c3c4ccccc4n(C)c3c2=O)cc1Cl	x	22.6%	-9.0%	x	-27.8%[59 µM]	x
CC(C)=N/N=C(\N)SCc1ccccc1	79.4µM*	33.0%	-19.4%	-5.3%	7.94µM*	-7.8%
COc1ccc(S(=O)(=O)N2CCCCC2c2cc(C(=O)Nc3ccccc3)no2)cc1 (centres undefined)	x	x	x	x	x	10.7%
COc1ccc(N2CCN(C(=O)COC(=O)CCOc3ccccc3C)CC2)cc1	u	-21.2%	u	x	31.6µM*	-1.7%
O=C(Cc1nc(-c2ccc([N+](=O)[O-])cc2)cs1)Nc1ccccc1	-34.5%	6.5%	-13.1%	-9.1%	x	-7.6%
CC1CN(CC(O)COc2ccc(C(=O)c3ccccc3)cc2)CC(C)O1 (centres undefined)	-0.9%	28.7%	-13.5%	8.8%	-1.6%[59 µM]	-7.3%
COc1ccc(N2C(=O)CC(Sc3nnc(-c4ccccc4)o3)C2=O)cc1 (centres undefined)	-0.7%	40.0%	-6.3%	56.2µM*	10µM*	0.0%
Cc1ccc(NC(=O)CN2C(=O)N/C(=C/c3ccc(C)o3)C2=O)cc1	7.7%[57.1 µM]	13.1%	-29.2%	10µM*	35.5µM*	3.3%
Cc1[nH][nH]c(=O)c1C(c1c(C)[nH][nH]c1=O)c1cn(C)c2ccccc12	u	-19.2%	u	44.7µM*	x	-17.7%
CCOc1cc(C2NC(=S)NC(C)=C2C(=O)Nc2ccccc2)ccc1O (centres undefined)	-1.3%	18.4%	-20.0%	-29.1%	-6.6%[59 µM]	u
SMILES	BAZ2B block	HP1b binding inh	JMJD2A Tudor	Sfp inh	G9a inh	PLK1 PBD block
COc1ccc(S(=O)(=O)N2CCc3ccccc32)cc1C(=O)OCc1nnc(-c2ccccc2)o1	0.1%	27.7%	4.3%	2.0%	u	-0.3%
O=C(O)c1cn(C2CC2)c2cc(N3CCN(S(=O)(=O)c4ccc5c(c4)OCCO5)CC3)c(F)cc2c1=O	50.1µM*	-19.1%	u	10.3%	5.3%[12.7 µM]	-3.1%
Cc1nc(CCN2C(=O)c3ccccc3C2=O)n[nH]1	u	-9.1%	25.1µM*	-4.3%	u	7.52µM*
CC(C)(C)c1cc(Cl)ccc1OCCOCCN1CCCC1	u	-30.7%	20µM*	u	25.1µM*	-9.7%
Cc1csc(NC(=O)c2cc(-c3ccccc3)nc3ccccc23)n1	-32.8%	-8.7%	-32.4%	18.4%	70.8µM*	5.1%
Cc1nnsc1C(=O)N/N=C/c1ccc2ccccc2c1O	1.41µM*	13.1%	u	5.8%	39.8µM*	58.5%
Cc1ccc(C)n1-c1nnc(N2CCCC(C(=O)NCc3cccc(Cl)c3)C2)s1 (centres undefined)	-14.3%	23.6%	-19.5%	x	2.2%[59 µM]	x
O=CNc1cc(-c2ccc(C(=O)NC3CC3)cc2)cn2c(-c3ccc(F)cc3)cnc12	x	x	x	x	x	-18.2%
O=C(c1coc(=O)c(Br)c1)N1CCOCC1	50.1µM*	u	u	5.9%	u	u
Nc1ccccc1C(=O)N1CCCC1	-1.5%	59.9%	12.0%	-0.8%	-17.9%	-6.5%
CCOC(=O)C(C)Sc1nc2c(c(-c3cccs3)c1C#N)CCC2 (centres undefined)	61.1%	181.9%	122.4%	50.1µM*	63.8%[59 µM]	-0.2%
O=C(NCC1CC1)C1(C(F)(F)F)CC(CCCO)CCCO1 (centres undefined)	x	36.6%	-21.1%	23.0%	x	4.1%
O=C(CN1CCN(Cc2cccc(F)c2)CC1)NCc1ccccc1	-19.7%	0.7%	-11.7%	6.0%	28.0%	-9.4%
CCC(=O)N(CCC(c1ccco1)C(C)C)Cc1ccccc1 (centres undefined)	4.2%	0.0%	79.4µM*	44.7µM*	x	u
CN(Cc1ccccc1)C(=S)NC(=O)c1ccc(-c2ccccc2)cc1	-23.9%	42.1%	3.5%	13.7%	82.7%[59 µM]	-7.1%
C(=N\Nc1ncnc2ccccc12)/c1ccccc1	u	11.1%	-10.5%[11.4 µM]	-21.7%	-2.6%	-5.9%
CC(=O)NC1C(=O)N(Cc2ccccc2)c2ccc(Br)cc21 (centres undefined)	-27.2%	-18.9%	-14.7%[11.4 µM]	4.8%	39.8µM*	26.7µM*
CCOc1ccc(NC(=O)COC(=O)c2c[nH]c3ccccc23)cc1	x	x	x	x	x	-12.7%
CCN1C(=O)/C(=C\c2cn(CCC#N)nc2-c2ccc(F)cc2)SC1=S	35.5µM*	u	22.4µM*	u	35.5µM*	u
COc1cc(/C=C(\C#N)c2ccccn2)cc(OC)c1O	-17.2%	23.8%	-20.7%	-21.5%	u	23.7%
